{"source": "the OligoGym collection", "data": [{"target": "PELI3", "assay": "pooled miR-30 sensor sort-seq; sequence = guide strand", "settings": "shRNA", "values": [{"sequence": "ATCATGTGTATACTCCACTATG", "sensor-assay potency score (higher = more potent)": -1.35}, {"sequence": "ATTGGTGGTCAGTCCATCCATC", "sensor-assay potency score (higher = more potent)": -0.798}, {"sequence": "AAGTCAATCATGTTCTCTGTGG", "sensor-assay potency score (higher = more potent)": -0.484}, {"sequence": "TCTGTGTCGCTATCATGTGTAT", "sensor-assay potency score (higher = more potent)": -0.903}, {"sequence": "TTGCTAGAGGCATCGAAGCCAG", "sensor-assay potency score (higher = more potent)": -0.912}, {"sequence": "TGTATACTCCACTATGACCGAG", "sensor-assay potency score (higher = more potent)": -0.429}, {"sequence": "TGTCTGTGTCGCTATCATGTGT", "sensor-assay potency score (higher = more potent)": -0.284}, {"sequence": "TACACATTCCCACAGACCGAGA", "sensor-assay potency score (higher = more potent)": -1.66}, {"sequence": "TCAATCATGTTCTCTGTGGAGC", "sensor-assay potency score (higher = more potent)": -0.446}, {"sequence": "TGGAACATGTCTGTGTCGCTAT", "sensor-assay potency score (higher = more potent)": 0.131}, {"sequence": "ATCATGTTCTCTGTGGAGCGGC", "sensor-assay potency score (higher = more potent)": -0.826}, {"sequence": "TATCATGTGTATACTCCACTAT", "sensor-assay potency score (higher = more potent)": -0.135}]}, {"target": "PEX11G", "assay": "pooled miR-30 sensor sort-seq; sequence = guide strand", "settings": "shRNA", "values": [{"sequence": "TAGTGTAGACAAACATGGCCAG", "sensor-assay potency score (higher = more potent)": -0.684}, {"sequence": "TTGGGTGGACACCACCAACAGA", "sensor-assay potency score (higher = more potent)": -1.13}, {"sequence": "AAGAGTCGCAAGATGGTCCTGC", "sensor-assay potency score (higher = more potent)": 0.55}, {"sequence": "TTGCTTAGTGTAGACAAACATG", "sensor-assay potency score (higher = more potent)": -1.38}, {"sequence": "TTAGTGTAGACAAACATGGCCA", "sensor-assay potency score (higher = more potent)": -0.26}, {"sequence": "CAGAACTCCACCAACCAGCTGG", "sensor-assay potency score (higher = more potent)": -1.04}, {"sequence": "TTCAGCAGCATCCACAGGGACC", "sensor-assay potency score (higher = more potent)": -1.68}, {"sequence": "TAGACAAACATGGCCAGGTCAT", "sensor-assay potency score (higher = more potent)": -0.9}]}]}
